Experimental findings from PubChem BioAssay (NCI) are described below.

Holding throughout (experiment): NCI-60 one-dose screen, 48 h (100 = growth as untreated, 0 = no growth, -100 = all killed)
Common to all, as to settings: 10 µM unless noted

For assay [1], the system named is DU-145 prostate.
For assay [2], the system named is K-562 leukemia.
Assay [3] relates to MALME-3M melanoma.
Assay [4] deals with MDA-MB-231 breast.
In assay [5] the test system is RXF 393 renal.
Assay [6] relates to SF-268 CNS.
Assay [7] deals with SF-295 CNS.
Assay [8] concerns SF-539 CNS.
Assay [9] relates to UACC-257 melanoma.
Assay [10] concerns M14 melanoma.
The subject of assay [11] is HCT-15 colon.
Assay [12] deals with HT29 colon.
Assay [13] has as its system SNB-75 CNS.
The subject of assay [14] is SNB-19 CNS.
Assay [15] has as its system U251 CNS.
Assay [16] deals with PC-3 prostate.
In assay [17] the test system is SK-MEL-5 melanoma.
Assay [18] has as its system UACC-62 melanoma.
Assay [19] deals with LOX IMVI melanoma.
In assay [20] the test system is SK-MEL-28 melanoma.

About 83,000 compounds went through this panel and 20% of them were active in at least one assay; those are over-represented in the sample as a whole.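 Results are percent growth after 48 hours of single-concentration exposure. 100 means growth as in untreated cells, lower positive values show inhibition; negative values down to -100 show cell death.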 Values without a mark were called inactive. Active and inactive are the calls of the source. How the source made its calls: active means growth percent below 10; inactive means the rest.

Take `COc1cccc(-c2nn(-c3ccccc3)cc2-c2ccnc(NCCCNC(=O)c3ccccc3)c2)c1`: the growth in assay [1] is 64.7%; in assay [2], 11.2%; in assay [3] it was 57.5%; in assay [4], 45.9%; in [5], 63.3%; in assay [6], 66.2%. Also, the growth in [7] was 51.5%; in assay [8] it was 80.2%; in assay [9] it was 40.7%; in assay [10] it was 33.3%; in [11], 33%; in assay [12], 8.81% (active). The growth in [13] is 60.1%; in [14], 70.4%; in [15] it was 43.3%; in [16], 26.2%; in [17], 5.44% (active); in [18] it was 33.8%. Further, the results for the growth in [19] and in assay [20] were 66.1% and 67.8%, respectively.

With `Cc1cc(Cl)ccc1Nc1nc(C(F)(F)F)ccc1C(=O)N/N=C/c1ccc(N(C)C)cc1`, the growth in assay [1] is 40.3%; in assay [2], 18.9%; in assay [3], 22.1%; in assay [4], 22%; in [5] it was -4.86% (active); in [6], 31.8%. The growth was -7.53% (active) in [7]; 41.4% in [8]; 30% in assay [9]; 33.9% in assay [10]; 15.9% in assay [11]; 32.5% in [12]. The growth in [13] is 65.1%; in assay [14] it was 42%; in assay [15], 16.2%; in [16] it was 30.3%; in assay [17] it was 12.9%; in assay [18], 9.47% (active). In addition, the growth was 27% in [19] and 45.2% in assay [20].

As for `CCN(CC)CCCCCCNc1cc(OC)c(Cl)c2cccnc12`, the growth is 95.4% in [1]; 59.6% in assay [2]; 88.4% in assay [3]; 66.8% in assay [4]; 84.6% in assay [5]; 85.3% in assay [6]. Also, the growth in assay [7] is 82.3%; in [8] it was 81.9%; in assay [9], -1.76% (active); in assay [10] it was 27.2%; in assay [11], 78.4%; in assay [12], 16.2%. Besides, the growth in assay [13] is 63.5%; in assay [14], 96.4%; in assay [15], 74.4%; in assay [16], 64.9%; in assay [17], 68.7%; in [18] it was -30.6% (active). The growth in [19] is 55.7%; in [20], 64.6%.

Consider `O=C1OC(c2nc3ccccc3s2)=C/C1=C\c1ccc(O)cc1`, for which the growth was 111% in [1]; 102% in assay [2]; 100% in [3]; 87.2% in assay [4]; 119% in assay [5]; 100% in assay [6]. Moreover, the growth was 101% in assay [7]; 93% in [8]; 114% in assay [9]; 105% in assay [10]; 111% in [11]; 99.5% in assay [12]. The growth is 92.7% in assay [13]; 97.2% in [14]; 107% in assay [15]; 88.8% in assay [16]; 104% in assay [17]; 89.1% in assay [18]. For the same compound, the results for the growth in assay [19] and in assay [20] were 94.3% and 107%, respectively.

Regarding `COc1cccc(-c2nn(-c3ccccc3)cc2-c2ccnc(NCCNC(=O)Nc3ccccc3)c2)c1`, the growth is 65.9% in assay [1]; 28.2% in [2]; 77.8% in [3]; 47.9% in [4]; 63.5% in assay [5]; 60.9% in assay [6]. For the same compound, the growth was 54.4% in assay [7]; 83.6% in [8]; 42.9% in assay [9]; 35.7% in assay [10]; 39.3% in assay [11]; 29.6% in assay [12]. Besides, the growth was 67.7% in [13]; 66.5% in assay [14]; 36.8% in assay [15]; 30.8% in [16]; 46.1% in assay [17]; 51.5% in assay [18]. Further, the values for the growth in assay [19] and in assay [20] were 44.4% and 77.7%, respectively.

With `CCC1(C2CCCC2)NC(=O)NC1=O` (stereo not given), the growth in assay [1] was 101%; in assay [2], 102%; in [3], 97.5%; in assay [4], 95.6%; in [5], 97.2%; in assay [6], 95.8%. Moreover, the growth is 111% in [7]; 86.3% in [8]; 105% in [9]; 102% in [10]; 92.3% in assay [11]; 94.6% in [12]. Further, the growth in [13] was 93.9%; in assay [14], 98.5%; in assay [15] it was 106%; in assay [16], 101%; in assay [17], 101%; in assay [18], 99.7%. Besides, the growth in [19] is 79.7%; in assay [20] it was 98.4%.

As for `COc1ccc2c(c1)O/C(=C/c1ccc(OCC(=O)c3ccccc3)cc1)C2=O`, the growth in assay [1] is 118%; in assay [2] it was 80.7%; in assay [3], 96.3%; in assay [4], 84.4%; in assay [5] it was 109%; in [6], 117%. In addition, the growth was 137% in [7]; 107% in [8]; 125% in assay [9]; 99.3% in [10]; 111% in assay [11]; 110% in assay [12]. Further, the growth in [13] is 120%; in [14], 108%; in assay [15], 108%; in assay [16] it was 96.2%; in assay [17] it was 125%; in [18], 96.3%. The growth in assay [19] was 108%; in [20], 132%.

With `CC(C)(C)n1cc(-c2ccnc(NCCCNS(=O)(=O)c3ccccc3)c2)c(-c2ccccc2)n1`, the growth in assay [1] is 83.7%; in [2] it was 21.2%; in [3], 82.7%; in assay [4] it was 72%; in assay [5], 62%; in assay [6], 93.1%. Besides, the growth in assay [7] is 63.2%; in assay [8], 66.4%; in assay [9], 77.9%; in assay [10] it was 67.1%; in [11] it was 26.5%; in [12], 24.7%. In addition, the growth in assay [13] is 65.1%; in assay [14], 89.4%; in [15] it was 64.3%; in assay [16], 35.6%; in [17], 53.2%; in assay [18] it was 61.8%. Moreover, the growth in [19] was 50.9%; in [20], 97%.
